From the supplement of paper PMC10338343
± gives the standard deviation.

Test system: EfPiwi piRISC loaded with L1MC piRNA (26 nt)
Assay: pre-steady-state target cleavage rate (min^-1); auxiliary factor: 500 nM Ephydatia muelleri Gtsf1; guide: L1MC piRNA 5'p-UAACUAAAUACUAUGCAAGCUGUAGG; MIWI and MILI are mouse PIWI proteins and EfPiwi is from a freshwater sponge; tags in brackets are library labels; higher = faster piRNA-guided slicing of the target
In short: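 A transcribed, DNA-blocked target RNA library […] was incubated at 33 °C for 0–8 or 0–960 min with 1 nM active affinity-purified piRISC carrying one synthetic guide, in HEPES–potassium acetate buffer with or without 500 nM GTSF1 partner protein. Uncleaved targets were then sequenced and normalised to depth and to weakly complementary targets. Data from three trials were pooled, with k3 capped at 0.0001 min^-1, and a burst-and-steady-state fit yielded the pre-steady-state cleavage rate.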

Sequence	pre-steady-state target cleavage rate
UCCUGCUACAGCUUGCAUUGUAUUUAGAAA	0.00474 ± 0.0017
UCCUGGAUGUCGAACGAUAGUAUUUAGGUA	< 0.0001
UCCUGGAUCACGCUUGCAUAGUAUUUAGUUA	0.223 ± 0.05
UCCUGGAUGUGCUUGCAUAGUAGUUAGUUA	0.0116 ± 0.0041
UCCUGGAUGUGCUCGCAUAGUAUUUAGUUA	0.00512 ± 0.0021
UCCUGGAACAGCUUGCAUAGUAUUUACAAA	0.00238 ± 0.0019
UCCUGGAACAGCAUUGCAUAGUAUUUAGUUA	0.015 ± 0.0044
UCCUGGAUCACCUUGCAUAGUAUUAAGUUA	0.00509 ± 0.0039
UCCUCGUACAGCUAGCAUAGUAUUUAGUUA	0.0402 ± 0.01
UCCUGCUACAGCUUCCAUAGUAUAUAGUUA	0.00251 ± 0.0024
UCCUGGAUGUGCUUCCAUAGUAUUUAGAAA	0.00625 ± 0.0039
UCCUGCUAGUGCUUGCAUAGUAUUUAGAAA	0.00258 ± 0.0014
UCCUGGAUGUGCUUGCAUAGUAUUUACUAA	0.146 ± 0.073
UCCUGGAUGUGCUUGCAUAUUAUUUAGUUA	0.00647 ± 0.0022
UCCUCCUACUGCUUGCAUAGUAUUAAGUUA	0.00682 ± 0.0034
UCCUGGAUGUCGAAGCUUAGUAUUUACUUA	< 0.0001
UCCUCCUACAGUUUGCAUAGUAUUUAGUUA	0.0845 ± 0.021
UCCUGCUACAGCUUGCAUAGUUAUUAGUAA	0.00306 ± 0.0017
UCCUGGUACAGCUUGCAUAGUGUUUAGUUA	0.00794 ± 0.0028
UCCUGGAUGAGCUUGGAUAGUAUUUAGAAA	0.00463 ± 0.0034

Sequence	pre-steady-state target cleavage rate
UCCUCCUACAGCUUGCAUAAUAUUUAGUUA	0.00664 ± 0.0024
UCCUGCUACAGCCUGCAUAGUAUUUAGUUA	0.01 ± 0.0029
UCCUCCUACAGCUUGCAUAGUAUUUAGCUA	0.00335 ± 0.0016
UCCUCCUACAGCUUGGAUAGUAUUUACUUA	0.00254 ± 0.0019
UCCUGGAUCAGCGUUGCAUAGUAUUUAGUUA	0.021 ± 0.0057
UCCUGGAUGUCGUAGCAUAGUAUUUAGUUA	0.00385 ± 0.0025
UCCUGGAACAGCUUGCUAAGUAUUUAGUUA	0.00374 ± 0.0032
UCCUGGUACAGGAUGCAUAGUAUUUAGAAA	0.00448 ± 0.004
UCCUGGAACAGCUUGCAUAGUAUUCAGUUA	0.00333 ± 0.0018
UCCUCCUACAGCUUGGAUUGUAUUUAGUUA	0.0225 ± 0.0082
UCCUGGAUGUCGAACGUUAGAUUUAGUUA	< 0.0001
UCCUCGUACUGCUUGCAUAGUAUUUAGUUA	0.0721 ± 0.018
UCCUGCUACAGCUUGCAUAGUAUUUAAGUUA	0.00777 ± 0.0034
UCCUGGAACCAGCUUGCAUAGUAUUUAGUUA	0.0336 ± 0.0098
UCCUGGAACAGCUUGCAUAGUAUUUCAGUUA	0.00308 ± 0.0026
UCCUGGAUGUCGAACCAUAGUUUUAGUUA	< 0.0001
UCCUGGAUGAGCUUGCAAAGUAAUUAGUUA	0.00431 ± 0.0022
UCCUGGAUCUGCUUGCAUAGUAUUUAGUUA	0.116 ± 0.023
UCCUGGAUGUCGAAGCAUACUAUUUUGUUA	< 0.0001
UCCUGGUACAGCUAGCUUAGUAUUUAGUUA	0.00544 ± 0.0027
